{"source": "PubChem BioAssay (Tox21)", "note": "Several values for one entry are separate records, joined by “and”; a condition that tells them apart may be missing. Equal entries are not always repeated. Records with an inconclusive call do not appear. Some structures have more than one record in an assay (separate samples or runs), and their calls can disagree. Activity calls are given as the source filed them. Calls follow the shape of the full dose curve. % is scaled to controls: 0 for no effect and ±100 for the full control effect; potency is read from the fitted curve at half-maximal effect."}
{"test": "qHTS assay to identify small molecule antagonists of the sonic hedgehog signaling (Shh) pathway (AID 1259369); also: nearly all actives have a fitted effect of over 45% in size", "conditions": "NIH/3T3 Gli1-Luc reporter, Shh antagonist, luminescence 24 h; series mostly up to 92.4 µM; activity change, negative = inhibition: at the top concentration", "procedure,_shortened": "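Cells are plated and held 4hr at 37 C, compounds (DMSO) are pinned in, conditioned medium is added to stimulate the pathway, and after 24hr luciferase reagent is added for 30min before luminescence is read.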"}
{"smiles": "Cc1cc(Cl)ccc1OCCCC(=O)O", "Potency": "inactive"}
{"smiles": "O=P(Oc1ccccc1)(Oc1ccccc1)Oc1ccccc1", "Potency": "1.08 µM (active) and 2.43 µM (active)"}
{"smiles": "CC(C)Oc1cc(-n2nc(C(C)(C)C)oc2=O)c(Cl)cc1Cl", "Potency": "inactive"}
{"smiles": "ClC1C(Cl)C(Cl)C(Cl)C(Cl)C1Cl", "note": "(stereo not drawn)", "Potency": "inactive"}
{"smiles": "CCOc1cc(Oc2ccc(C(F)(F)F)cc2Cl)ccc1[N+](=O)[O-]", "Potency": "inactive"}
{"smiles": "C=C(C)C(=O)OCC1CO1", "note": "(stereo not drawn)", "Potency": "inactive"}
{"smiles": "C#CCOS(=O)OC1CCCCC1Oc1ccc(C(C)(C)C)cc1", "note": "(stereo not drawn)", "Potency": "687 nM (active) and 2.17 µM (active)"}
{"smiles": "Cc1cccc(N)c1N", "Potency": "29.6 µM (active) and inactive"}
{"smiles": "N#CC(Br)Br", "Potency": "inactive"}
{"smiles": "CCC(C)(C)c1ccc(O)cc1", "activity change, negative = inhibition": "0.416% [at 42.5 µM] (inactive)"}
{"smiles": "Oc1cc(Cl)ccc1Oc1ccc(Cl)cc1Cl", "Potency": "5.58 µM (active)"}
{"smiles": "O=C1C=CC(=O)C=C1", "Potency": "inactive"}
{"smiles": "NNC(=S)NN", "Potency": "28.1 µM (active) and 24.3 µM (active)"}
{"smiles": "O=[N+]([O-])c1cccc2ccccc12", "activity change, negative = inhibition": "7.05% (inactive)"}
{"smiles": "O=[N+]([O-])c1ccc(O)c([N+](=O)[O-])c1", "Potency": "30.8 µM (active) and 30.6 µM (active)"}
{"smiles": "Nc1ccc(-c2ccc(N)c(N)c2)cc1N", "Potency": "13.6 µM (active)"}
{"smiles": "Nc1c(Cl)cc([N+](=O)[O-])cc1Cl", "activity change, negative = inhibition": "-17.8% (inactive)"}
{"smiles": "Cc1ccc(N)c(N)c1", "Potency": "24.4 µM (active)"}
{"smiles": "CCc1cccc(CC)c1N(COC)C(=O)CCl", "Potency": "26.4 µM (active)"}
{"smiles": "CCC(CC)Nc1c([N+](=O)[O-])cc(C)c(C)c1[N+](=O)[O-]", "activity change, negative = inhibition": "12.9% (inactive)"}
{"smiles": "CN(C)c1ccc(C(=O)c2ccc(N(C)C)cc2)cc1", "Potency": "inactive and 24.3 µM (active)"}
{"smiles": "CCCCN(CCCC)N=O", "Potency": "inactive"}
{"smiles": "O=C(O)C(F)(F)C(F)(F)C(F)(F)C(F)(F)C(F)(F)C(F)(F)C(F)(F)F", "Potency": "inactive"}
{"smiles": "CCC(C)c1cc([N+](=O)[O-])cc([N+](=O)[O-])c1O", "note": "(stereo not drawn)", "Potency": "inactive and 12.2 µM (active)"}
{"smiles": "Cc1ccc2c(c1N)C(=O)c1ccccc1C2=O", "Potency": "inactive"}
{"smiles": "CN(C)C(=O)Nc1ccc(Cl)cc1", "Potency": "inactive"}
{"smiles": "CC(C)(C)c1ccccc1O", "Potency": "inactive"}
{"smiles": "CCOCN(C(=O)CCl)c1c(C)cccc1CC", "Potency": "18.3 µM (active) and 19.3 µM (active)"}
{"smiles": "CCOC(=S)S", "Potency": "10.9 µM (active) and 13 µM (active)"}
{"smiles": "COP(=S)(OC)Oc1ccc([N+](=O)[O-])cc1", "Potency": "inactive"}
{"smiles": "N[C@@H](Cc1ccc(N(CCCl)CCCl)cc1)C(=O)O", "Potency": "inactive"}
{"smiles": "Nn1cnnc1", "Potency": "inactive"}
{"smiles": "CC(C)(OOC(C)(C)c1ccccc1)c1ccccc1", "Potency": "inactive"}
{"smiles": "Nc1ccc(-c2ccccc2)cc1", "Potency": "17.7 µM (active) and inactive"}
{"smiles": "C[C@]12CCC(=O)C[C@@H]1CC[C@@H]1[C@@H]2CC[C@]2(C)[C@@H](O)CC[C@@H]12", "Potency": "17 µM (active) and 13.7 µM (active)"}
{"smiles": "CCCCNC(=O)n1c(NC(=O)OC)nc2ccccc21", "Potency": "30.5 µM (active) and inactive"}
{"smiles": "O=C(Nc1ccc(Br)cc1)c1cc(Br)cc(Br)c1O", "Potency": "13.7 µM (active) and 13.3 µM (active)"}
{"smiles": "CCOC(=O)C(C)OC(=O)c1cc(Oc2ccc(C(F)(F)F)cc2Cl)ccc1[N+](=O)[O-]", "note": "(stereo not drawn)", "Potency": "inactive"}
